Results with a measured potency or affinity are listed apart.

As a reminder, the Inhibition is the change of the read-out against control, counted positive when it falls.

For this test, the system named is Klebsiella pneumoniae. To be noted: Concentration 20 uM; ASSAY_TEST Inhibition of Bacterial Growth; detection method Absorption (OD600); MEDIA CAMHB; plate type 384well; NBS; CORNING #3640; time 18 hr.
In the case of `CCc1nc2ccccc2n1CC(O)COc1cc(C)ccc1Cl` (stereo not given), the Inhibition stood at 3.05%. As for `CN1CCC(c2cc(-c3ccncc3)c(-c3ccc(F)cc3)[nH]2)CC1`, the Inhibition is listed as 5.43%. Turning to `Nc1ncnc2c1c(Cc1cccc3ccccc13)nn2CC1CCNCC1`, the Inhibition is recorded as -3.02%.

Consider `COc1ccc(-c2cc(NC(=O)c3ccc(F)cc3Cl)ccc2OC)cc1`, for which the Inhibition is recorded as 14.44%. For `O=C(Nc1ccc(F)c(-c2nc3cc(-c4ccccc4)cnc3[nH]2)c1)N1CCCC1`, the Inhibition came to 7.38%.

With `C[C@H](C(N)=O)N1CCCC[C@@H]1c1ccc(OCc2cccc(F)c2)cc1`, the Inhibition turned out to be 9.46%. The figure for `CC(C)(CN)c1nc(-c2ccc(Cl)c(O)c2)c(-c2ccnc(N)n2)[nH]1.O=C(O)C(F)(F)F.O=C(O)C(F)(F)F` is 15.34%; for `O=C(OCc1ccccc1)N1CCC(c2cc(-c3ccncc3)c(-c3ccc(F)cc3)[nH]2)CC1` it is 6.24%. As to `CC(C)(C)n1nc(-c2ccccc2)c2c(N)ncnc21`, the Inhibition was found to be 1.67%. For `Cc1cc(C(=O)Nc2ccc(-c3ccccc3)cc2)no1`, the Inhibition is recorded as 16.31%. Take `COc1ccc(-c2nn(C(C)C)c3ncnc(N)c23)cc1OC`: the Inhibition worked out at 10.07%. Consider `Cc1cc(NC(=O)c2ccc(S(=O)(=O)N(Cc3ccccc3)C(C)C)cc2)no1`, for which the Inhibition is recorded as 8.9%. The figure for `Cc1ccc2[nH]c(C3CCCNC3)c(-c3ccncc3)c2c1.Cl.Cl` (stereo not given) is -25.08%; for `C[C@H](c1ccc2c(c1)CCCC2)N(C)c1ncc2c(N)nc(N)nc2n1` it is 18.37%. The figure for `COc1ccc(C2=NCCN2)cc1-c1cn(-c2cccc(C3=NCCN3)c2)nn1.O=C(O)C(F)(F)F.O=C(O)C(F)(F)F` is 17.32%; for `Cc1ncc(-c2ccnc(Nc3ccc(S(C)(=O)=O)cc3)n2)n1C(C)C` [AZD-5438] it is 16.86%. For the compound `CC(C)(C)OC(=O)N1CCN(c2cc(-c3ccc(Oc4ccccc4)cc3)n[nH]2)CC1`, the Inhibition amounted to 20.96%. In the case of `CC(=O)N(CCN(C(=O)c1ccc(F)cc1)c1ccccc1)c1ccccc1`, the Inhibition stood at 8.37%. As to `Cc1cc2ccccc2n1CC(=O)N1CC(C(=O)N2CCCCC2)Oc2ccccc21` (stereo not given), the Inhibition turned out to be 14.31%.

In the case of `OCc1ccc(-c2cncc(Nc3cccc(Cl)c3)c2)cc1`, the Inhibition came to 12.75%.

As to `Cc1ccc2oc(-c3cc(NC(=O)Cc4ccccc4)ccc3Cl)nc2c1`, the Inhibition was 6.29%.

Turning to `COc1cc(C2=NCCN2)ccc1-n1cc(-c2cccc(C3=NCCN3)c2)nn1.O=CO.O=CO`, the Inhibition is recorded as 8.01%. The value for `CC(C(=O)N1CCCC1)N1CCN(S(=O)(=O)c2ccc(C(C)(C)C)cc2)CC1` (stereo not given) was 0.26%; that for `CC(C)C(NC(=O)Cc1cccc2ccccc12)C(=O)Nc1cccc(C#N)c1` (stereo not given) was 13.86%.

Turning to `Clc1ccc(CN2CCN(C3=NCCN3)CC2)cc1Cl`, the Inhibition worked out at 16.63%.

With `Clc1ccc(CCNc2cc(-c3ccccc3)nc3ncnn23)cc1`, the Inhibition stood at 8.91%. Consider `O=C(NCCN1CCCC1)c1cc(NCCCCN2CCC(F)(F)CC2)nc2ccc(Cl)cc12`, for which the Inhibition turned out to be 15.7%. Turning to `O=C(c1ccc(NCCO)cc1)C1C[C@H]1c1ccc(Cl)cc1` (stereo not given in full), the Inhibition is on record as 5.98%. For the compound `NC(=O)c1cc(-c2ccsc2)ccc1OCCOc1ccccc1`, the Inhibition stood at 14.24%. The figure for `COc1cc(CN2CCC3(C=Cc4ccccc43)CC2)cc2c1OCO2` is -1.15%.

For the compound `CN1CCCC1CCO[C@](C)(c1ccccc1)c1ccc(Cl)cc1.O=C(O)/C=C/C(=O)O` (stereo not given in full), the Inhibition is 21.77%. As for `O=C(CN1CCOCC1)Nc1ccc2ncnc(Nc3ccc(OCc4cccc(F)c4)c(Cl)c3)c2c1`, the Inhibition turned out to be 11.31%.

As to `Nc1cccnc1Nc1ccc(Cl)cc1`, the Inhibition came to 2.25%. Turning to `CNC(=O)c1nn(C)c2c1C(C)(C)Cc1cnc(Nc3ccc(N4CCN(C)CC4)cc3)nc1-2` [MILCICLIB], the Inhibition is on record as -10.97%. For `Cc1nn(C)cc1C(C)Nc1nncc(-c2ccc(C(F)(F)F)cc2)n1` (stereo not given), the Inhibition came out at 3.18%.
